Source: PubChem BioAssay (NCI)
This is part of a sample that, as a whole, favours compounds with a hit. Of some 83,000 tested, about 20% had one in any assay.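 Treatment: one concentration, 48 hours, 96-well format. Scoring: percent growth, with anything below 10 considered active.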 Values without a mark were called inactive. Activity calls are given as the source filed them.

These compounds were tested on EKVX NSCLC (assay: NCI-60 one-dose screen, 48 h (100 = growth as untreated, 0 = no growth, -100 = all killed)). Conditions: 10 µM.
Method: Growth inhibition of the EKVX human Non-Small Cell Lung tumor cell line is measured as a screen for anti-cancer activity. Cells are grown in 96 well plates and exposed to the test compound for 48 hours. Compounds are tested at a single concentration, which is 10^-5 M for most compounds. The reported endpoint is percent growth (GI% or GIPRCNT), where numbers from 0 - 100% represent growth inhibition, and numbers from -100% - 0 represent cell death. For example, a value of 40 represents 60% growth inhibition. A value of 0 means no net growth occurred over the course of the experiment. A value of -40 indicates 40% of cells at the beginning of the experiment died by the end of the experiment. A value of -100 means all cells are dead at the end of the experiment.
NCI-60 Human Tumor Cell Lines Screen was performed using the standard one-dose NCI protocol, which is described in more detail at https://dtp.cancer.gov/discovery_development/nci-60/default.htm.
Compounds with GIPRCNT values below 10 were considered active. Activity score was based on GIPRCNT using the following formula: […]
Score is 0 for GIPRCNT values of 100 or above, 50 for GIPRCNT values of 0, and 100 for GIPRCNT values of -100.
`O=C(/C(Br)=C/c1ccccc1)c1ccccc1` was tested, and the growth was 109%.
`Nc1nc(-c2cccc(Br)c2)cc(-c2cc3ccccc3oc2=O)n1` showed a growth of 93.9%.
`COC1(OC)N=C(N)C2(C#N)C3(C(=O)Nc4ccccc43)C12C#N` (stereo not given) was tested, and the growth was 77.4%.
Work on `COc1ccc(OC)c(Cn2cc3c(c2-c2ccccc2)CCc2cnoc2-3)c1` yielded a growth of 58.5%.
Work on `CCOC(=O)C1C(=O)C(=O)N(C(C)C)C1C(=O)OCC` (stereo not given) yielded a growth of 106%.
For `CCCCCCCCc1ccc(CCC(N)(CO)CO)cc1`, the growth was 54.8%.
`COc1ccc(/C=C2\SC(=O)N(Cc3cc(=O)oc4ccc(OC)cc34)C2=O)cc1` showed a growth of 79.3%.
`O=c1c2c(c3ccccc3n1-c1ccccc1)NC(=S)NC2c1ccccc1` (stereo not given) was tested, and the growth was 97.1%.
With `CCCCN(CCCC)CCCNc1c2c(nc3ccc(Cl)cc13)CCCC2` the growth was 95.5%.
`CCCCN(CCC)CCCCCCCCCCN1CCCc2ccccc21` showed a growth of 64.3%.
With `CCOc1ccccc1/C=N\N=C(N/N=C/c1ccccc1OCC)N/N=C/c1ccccc1OCC` the growth was 14.2%.
In the case of `COc1cc2ncnc(-n3ncc4cc(NC(=O)Nc5ccccc5)ccc43)c2cc1OC`, the growth is reported as -1.75% (active).
`Cc1[nH]n(C(=S)Nc2nc3cc(Cl)c(F)cc3s2)c(=O)c1N=Nc1ccc(F)c(Cl)c1` gave a growth of 80.1%.
`O=C(Nc1cccc(Cn2c(=O)[nH]c3ccc(Oc4ncccn4)cc3c2=O)c1)c1cccc(F)c1` gave a growth of 78.6%.
In the case of `COc1ccc(-c2nc(N)n(C(=S)Nc3ccccc3)n2)cc1`, the growth is reported as 96.3%.
In the case of `N=C(N)c1ccc(-c2ccc(-c3ccc(F)cc3)s2)cc1`, the growth is reported as -91.4% (active).
`COc1cc(CNC(=O)CCCC/C=C/C(C)C)ccc1OCc1nnc(Nc2ccccc2F)o1` showed a growth of 77.1%.
With `COC(=O)c1ccc2[nH]c(O)c(C(=Nc3ccc(N(C)C(=O)CN4CCN(C)CC4)cc3)c3ccc(CCO)cc3)c2c1` the growth was 85.5%.
For `COC(=O)c1ccc2[nH]c(O)c(C(=Nc3ccc(N(C)C(=O)CN4CCN(C)CC4)cc3)c3ccc4c(c3)OCO4)c2c1`, the growth was 37.3%.
With `CCCCCSc1ccc2nc(NC(=O)OCC)sc2c1` the growth was 30.3%.
Work on `O=C(CN1C(=O)NC(c2ccccc2)(c2ccccc2)C1=O)c1ccc(N2CCCC2)cc1` yielded a growth of 82.4%.
For `O=C(Nc1ccc(Cl)cn1)C1(c2ccccc2)CCCCC1`, the growth was 96%.
In the case of `O=S(=O)(O)c1ccc2c(c1)Sc1cc(S(=O)(=O)O)ccc1O2`, the growth is reported as 90.1%.
`COC(=O)Nc1nc2ccc(C(=O)c3ccccc3N(C)C3COC3)cc2[nH]1` gave a growth of 53.6%.
`CCCCCCCCCCN1CC2CCCCC2C1` (stereo not given) was tested, and the growth was 63%.
In the case of `CCOC(=O)NC1=NCC(C)(C)S1`, the growth is reported as 98.2%.
`CCCCCCCCCCCCCCCC[n+]1cccc(C#N)c1` showed a growth of 98%.
Work on `Cc1ccc(NCc2cn(-c3ccc(C(=O)O)cc3)nc2-c2ccc(C(=O)O)cc2)cc1` yielded a growth of 106%.
Work on `CCOP1(=O)CC(C)=C(Cl)C(P(=O)(O)O)C1` (stereo not given) yielded a growth of 102%.
Compound `CCOC(=O)c1sc(NS(=O)(=O)c2ccccc2)nc1C` has a growth of 116%.
For `Clc1ccc(N/N=C/c2ccccn2)nc1`, the growth was 5.55% (active).
`COc1cc2ncnc(Nc3ccc4c(cnn4C(=O)Nc4ccccc4)c3)c2cc1OC` gave a growth of 85.2%.
Compound `NNC(=S)N1N=C(c2cc3ccccc3o2)CC1c1c[nH]c2ccccc12` (stereo not given) has a growth of 35.2%.
For `Cc1ccc2c(c1)C(=O)CCS2`, the growth was 100%.
`COc1cc(N2C(=O)C=CC2=O)ccc1N1C(=O)C=CC1=O` was tested, and the growth was 94.2%.
`Cc1ccc2c(O)c(O)cc(NC(C)CCCN)c2n1` (stereo not given) was tested, and the growth was 78%.
With `O=C(/C=C\c1ccccc1Cl)c1ccccc1` the growth was 96.4%.
`Nc1cc(N)c2nc(-c3ccccc3)c(NCCc3ccc(Cl)c(Cl)c3)nc2c1` was tested, and the growth was -100% (active).
Compound `COc1ccc2c(c1)/C(=C/c1c(-c3cc(OC)c(OC)c(OC)c3)nc3sccn13)C(=O)N2` has a growth of 94.3%.
With `COc1ccc2cc(C(C)C(=O)Nc3ccc(S(=O)(=O)Nc4cc(C)on4)cc3)ccc2c1` (stereo not given) the growth was 97.5%.
